Source: the supplement of paper PMC11417369
± gives the standard deviation of the averaged measurements. Whole data set: some 25,000 sequences, median “ln(normalized median fluorescence intensity)” near 10, cut for the highest 2% near 12. The sample as a whole holds a higher share of the highest values than the screen did.

Each sequence was assayed on PfAP2-G AP2 domain (GST-tagged) (assay: gcPBM binding intensity (ln(normalized median fluorescence intensity)); higher = stronger DNA binding).
Summary of the method: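 In this array assay, P. falciparum DNA-binding domains with a GST tag, expressed in E. coli, were applied for 1 h to primer-extended double-stranded 36-bp intergenic genomic probes and negative controls on an Agilent 4 × 180k array. Bound protein was visualised with Alexa488 anti-GST antibody at 488 nm. Binding intensity is the highest Masliner-normalised natural-log median intensity across replicate spots of either probe orientation.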

Sequence | gcPBM binding intensity (ln)
CTTTTAATTATAAAATGTACTTAAAAATAATAATAC [XGTACX_site635] | 11.1 ± 0.88
AGATAAAATAAATACACACACATAAATACGTACAAA [CACACA_site4739] | 11.7 ± 0.74
AAAAATAGTATAAGTAGTACAACTGAAAAGTTATGT [XGTACX_site7488] | 11.6 ± 0.86
AGGTCTATATAATAAGTGCATTTTTTTTTTTTTTTT [GTGCAC_site9664] | 10.2 ± 0.26
ACGTATGTATATTACACACATACATATTATTCACTA [CACACA_site204] | 10.1 ± 0.16
AATAATACACAATTTTGTACGTATTTAAAATATATT [XGTACX_site45] | 11.3 ± 0.87
GTTGTTATATAAAGGAGTACATAATAACACAAATAT [XGTACX_site615] | 11.7 ± 1.2
ATAAAGAAAAGGAACACACAAATATGTAAATATGTA [CACACA_site6356] | 10.06 ± 0.085
TAAAATATACAAATTTGTACATATATATGTATGTAT [XGTACX_site1127] | 10.9 ± 0.38
ATATAAGAACAAAATTGTACATAAATATTTATATAA [XGTACX_site7404] | 10.8 ± 0.54
ACAAAATTTACAAAATGTACAAAGTATGTGTTTTAT [XGTACX_site6462] | 10.7 ± 0.36
ATATAAACACTGAATGCATGCACATATATATATATA [TGCATGCA_site940] | 10.2 ± 0.26
TTATTTATTTTTATATGTACACAAAAAAAAAAAAAA [XGTACX_site1459] | 11.5 ± 1.1
AATATTTATATTTAGTGTACAGAAATAAAAAAAAAA [XGTACX_site6066] | 11.3 ± 0.93
ATCATAAAAGTATACACACATACATACATATGTACA [CACACA_site2641] | 10.8 ± 0.45
TTTTTTTTATTAGTGTGTACGCATTTATTTATACAT [XGTACX_site1599] | 11.7 ± 0.88
ACATATAATATAAAGTGTACAAGAAAATAAAAATAA [XGTACX_site1273] | 11.3 ± 0.77
ATAGAACAGAAAAGGCGTACAATAATATGTAAACAA [XGTACX_site2828] | 11.8 ± 1.1
GATACACCAAATAACTGTACGCACGTGTAATATTAA [XGTACX_site3441] | 11.6 ± 0.83
GGGGGTAGGGGAAGAAGTACAATGATCACTACAGTA [XGTACX_site1169] | 11.9 ± 1.3

Sequence | gcPBM binding intensity (ln)
TTCCTTTGTCCTAACTGTACTCAAATTTATTAGTGG [XGTACX_site226] | 11.8 ± 0.75
ATATATATATCTAATTGTACATATTTTATAAATAAG [XGTACX_site4840] | 11 ± 0.52
ATATATTATTATAACTGTACTTTTTTTGTGGTTAAT [XGTACX_site8266] | 11.5 ± 0.83
TATATATATATAAGAAGTACAGAAAATTAGAAAAAA [XGTACX_site8773] | 11.7 ± 1.1
TTATAATTAAGATATAATCAATAATAACAAATGAAC [CACACA_negctrl_site1690] | 9.84 ± 0.014
TAAAAATGATCAAAGGGTACAGTATTAATTAAAAAA [XGTACX_site1079] | 11.3 ± 0.93
AAAAAAATTAAATGGGGTACAATAAGGGTCAAATAT [XGTACX_site8669] | 11.6 ± 0.93
TACCTAAATAAATGGACACACACATATATATATATA [CACACA_site8407] | 10.8 ± 0.53
GTGTTTTTATTATTTTGTACACATATATTTAATATT [XGTACX_site2109] | 11.5 ± 0.87
CAAAAAATATATTTTTGTACTTATGTTTTTATTTTG [XGTACX_site5230] | 11.1 ± 0.76
GTAAACAATTATGAACGTACATAAAATAAATGAACA [XGTACX_site7159] | 11.3 ± 0.85
TCTTTTGAACAAATTTGTACGTATATAAAAATATTT [XGTACX_site6547] | 11.4 ± 0.71
CTTTTTTTCTTTCCAAGTACTAAATTCATACAAATT [XGTACX_site2605] | 10.8 ± 0.51
TTTATTTTTAAAGGCACACACATTTTTATTTTTAAA [CACACA_site2021] | 10.1 ± 0.19
TTTTTTGAAAATAAAAGTACAAATTTTATATTTAAA [XGTACX_site2758] | 11 ± 0.88
CTTTTGCCCAAAAAGGTACACACCACAATGTACATA [CACACA_site809] | 11.6 ± 0.91
GTATGTATGTATATATGTACACATTATTATTTAATG [XGTACX_site5802] | 11.6 ± 1
TGTTGTATTTTTACAACACACATTTAATCCATTTAA [CACACA_site1507] | 10 ± 0.27
AGGTGAGCTCAGACTACACACACAAAGAAAAAAATA [CACACA_site8439] | 10.2 ± 0.28
TTAAAAATATTATGTACACACATTTTAGATATTTGT [CACACA_site1846] | 11.6 ± 0.77

Sequence | gcPBM binding intensity (ln)
AATTTTATTTAATTTTTTTGGGAAATGATAAAATTT [CACACA_negctrl_site934] | 9.88 ± 0.2
TATATATATATATAATGTACAGAAAAAAAAAAAAAA [XGTACX_site6141] | 10.8 ± 0.86
TTTTTCTTACATGAGTGTACACACTTTTTTTCAGAA [XGTACX_site138] | 11.7 ± 0.83
ATACGAAAAAAAAAAAGTACACAAAAATATCTACAT [XGTACX_site2051] | 11.7 ± 1.1
TATATATATATATGGGGTACAAATGGTCAGTATTAT [XGTACX_site1223] | 11.7 ± 0.97
GAATATATATTCATATGTACACAATTTATGTATTAT [XGTACX_site4719] | 11.4 ± 0.79
TATTTTGAAAATAAAAGTACAAATTTTATATTTAAA [XGTACX_site3238] | 11.1 ± 0.83
AAAAAAAAAAAAATACGTACACAAAAAATTGCAAAG [XGTACX_site5663] | 11.6 ± 0.81
TCTTTTTACACCTCTTACATAAAACAAAATAAGGGG [XGTACX_negctrl_site12] | 10.7 ± 0.38
ATAAAATAAAAGTGTACACAAGAAAATATGTTATGT [CACACA_site6033] | 11.6 ± 0.79
GTTAAGAATATATAATGTACTTATTTTAATATAGTA [XGTACX_site6088] | 11.1 ± 0.84
ATGTAAATACATATATGTACACAAATATATATATAT [XGTACX_site3537] | 11.6 ± 1.1
AAAACAAATGAGTACACACACATAAAAATTGAAAAT [CACACA_site199] | 11.5 ± 0.9
TCATTTCACAGACACACACACACAAGATATTTCCTT [CACACA_site7774] | 10.1 ± 0.11
ATAAATAAGATACGTACACACATATACAAAATATAC [CACACA_site3661] | 11.5 ± 0.95
TAAACAGTATGCAACGCATGCGTTGTTATATATAAA [TGCATGCA_site232] | 9.88 ± 0.042
ATTAAAATAATACGTACACACATGTATAATACATAT [CACACA_site1005] | 11.5 ± 0.91
TATATTAACAAAATGGTGCAATAATTTCTATATTAT [GTGCAC_site9857] | 10.1 ± 0.22
TAAACATTCTTATATAGTACCCATATTAAAATATAC [XGTACX_site8014] | 10.8 ± 0.58
